Experimental data: the supplement of paper PMC10849652
The full data set covers some 7,900 targets. This sample favours those with a hit. About 0.6% of all pairs of compound and target were hits.

Assays:
Assay in all cases: log2 fold change, soluble protein after heating vs DMSO (PISA); higher = thermal stabilisation; K562 cells, 10 uM, 30 min; active = over 0.2 and 3.5 SD of the protein, either way, in both replicates (recomputed)
saracatinib = compound: CN1CCN(CCOc2cc(OC3CCOCC3)c3c(Nc4c(Cl)ccc5c4OCO5)ncnc3c2)CC1 [saracatinib]
Method in brief: (§1)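 K562 cells at 2×10^6 cells/mL were treated for 30 min with 10 μM compound, and aliquots were heated for 3 min over 48°C-58°C before pooling. Extraction used PBS with 0.5% NP-40 at 4°C, and soluble protein was the supernatant after 21,000xg for 90 min, measured by TMTpro 16plex LC-MS/MS with channel sums equalised. Thermal stability values, relative to control samples and from duplicates, are log2 fold changes.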

sotrastaurin = compound: CN1CCN(c2nc(C3=C(c4c[nH]c5ccccc45)C(=O)NC3=O)c3ccccc3n2)CC1 [sotrastaurin]
Method in brief: as §1

alvocidib = compound: CN1CC[C@H](c2c(O)cc(O)c3c(=O)cc(-c4ccccc4Cl)oc23)[C@H](O)C1 [alvocidib]
Method in brief: as §1

Tubastatin A = compound: CN1CCc2c(c3ccccc3n2Cc2ccc(C(=O)NO)cc2)C1 [Tubastatin A]
Method in brief: as §1

[1] = compound: CNC(=O)C1=CC=CC=C1NC2=NC(=NC=C2Cl)NC3=C(C=C(C=C3)N4CCOCC4)OC
Method in brief: as §1

defactinib = compound: CNC(=O)c1ccc(Nc2ncc(C(F)(F)F)c(NCc3nccnc3N(C)S(C)(=O)=O)n2)cc1 [defactinib]
Method in brief: as §1

rucaparib = compound: CNCc1ccc(-c2[nH]c3cc(F)cc4c3c2CCNC4=O)cc1 [rucaparib]
Method in brief: as §1

[2] = compound: CNc1nc(-c2ccc3c(N)n[nH]c3c2)cc(N2C[C@@H](C(=O)NC3CCCCC3)CC[C@H]2C)n1
Method in brief: as §1

encorafenib = compound: COC(=O)N[C@@H](C)CNc1nccc(-c2cn(C(C)C)nc2-c2cc(Cl)cc(NS(C)(=O)=O)c2F)n1 [encorafenib]
Method in brief: as §1

[3] = compound: COC(=O)[C@H](CCSC)NC(=O)C1=C(C=C(C=C1)NC[C@H](CS)N)C2=CC=CC=C2
Method in brief: as §1

Measured: log2 fold change

ERCC6 (UniProt Q03468)
inactive: saracatinib -0.006 | sotrastaurin 0.169 | alvocidib -0.04 | Tubastatin A -0.093 | [1] 0.126 | defactinib 0.016 | rucaparib 0 | [2] -0.085 | encorafenib -0.088 | [3] 0.055

EIF4G1 isoform 8 (UniProt Q04637)
inactive: saracatinib -0.08 | sotrastaurin -0.36 | alvocidib 0.021 | Tubastatin A 0.034 | [1] -0.067 | defactinib 0.008 | rucaparib 0.197 | [2] -0.017 | encorafenib 0.092 | [3] -0.05

DTNBP1 (UniProt Q96EV8)
inactive: saracatinib -0.072 | sotrastaurin 0.026 | alvocidib -0.041 | Tubastatin A 0.023 | [1] 0 | defactinib -0.054 | rucaparib -0.015 | [2] 0.005 | encorafenib 0.014 | [3] 0.054

ERLIN1 (UniProt O75477)
inactive: saracatinib 0 | sotrastaurin -0.072 | alvocidib 0.023 | Tubastatin A 0.029 | [1] -0.06 | defactinib 0.028 | rucaparib 0.072 | [2] -0.004 | encorafenib 0.105 | [3] -0.024

DBR1 (UniProt Q9UK59)
inactive: saracatinib 0.048 | sotrastaurin 0.019 | alvocidib -0.002 | Tubastatin A -0.012 | [1] -0.033 | defactinib -0.012 | rucaparib -0.007 | [2] -0.004 | encorafenib -0.012 | [3] -0.011

CTNNB1 (UniProt P35222)
Chain of UniProt P35222 (P35222 whole entry, looked up): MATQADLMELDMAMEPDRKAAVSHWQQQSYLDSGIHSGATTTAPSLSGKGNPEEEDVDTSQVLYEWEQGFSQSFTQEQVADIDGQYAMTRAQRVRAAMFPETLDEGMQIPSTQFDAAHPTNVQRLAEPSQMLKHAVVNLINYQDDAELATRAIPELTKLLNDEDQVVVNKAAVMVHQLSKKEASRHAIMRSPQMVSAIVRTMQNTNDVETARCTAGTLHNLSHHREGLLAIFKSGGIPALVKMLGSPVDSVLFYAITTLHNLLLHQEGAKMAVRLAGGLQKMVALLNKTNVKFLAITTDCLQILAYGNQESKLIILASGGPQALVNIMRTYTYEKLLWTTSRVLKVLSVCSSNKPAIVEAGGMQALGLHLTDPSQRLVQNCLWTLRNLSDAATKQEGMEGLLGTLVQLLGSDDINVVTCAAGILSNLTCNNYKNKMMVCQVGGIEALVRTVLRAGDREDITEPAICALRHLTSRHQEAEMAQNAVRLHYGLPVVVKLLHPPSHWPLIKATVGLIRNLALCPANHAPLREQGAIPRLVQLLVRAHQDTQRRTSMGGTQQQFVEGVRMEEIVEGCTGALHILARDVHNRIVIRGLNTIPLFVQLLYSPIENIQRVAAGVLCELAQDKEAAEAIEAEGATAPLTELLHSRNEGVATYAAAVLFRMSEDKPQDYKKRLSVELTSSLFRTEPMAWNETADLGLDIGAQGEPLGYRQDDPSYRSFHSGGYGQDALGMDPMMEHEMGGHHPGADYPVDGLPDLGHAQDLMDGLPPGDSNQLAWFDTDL
active: sotrastaurin 1.08
inactive: saracatinib 0.032 | alvocidib 0.037 | Tubastatin A 0.148 | [1] -0.065 | defactinib 0.074 | rucaparib -0.145 | [2] -0.025 | encorafenib 0.079 | [3] -0.015

FAM83D (UniProt Q9H4H8)
Chain of UniProt Q9H4H8 (Q9H4H8 whole entry, looked up): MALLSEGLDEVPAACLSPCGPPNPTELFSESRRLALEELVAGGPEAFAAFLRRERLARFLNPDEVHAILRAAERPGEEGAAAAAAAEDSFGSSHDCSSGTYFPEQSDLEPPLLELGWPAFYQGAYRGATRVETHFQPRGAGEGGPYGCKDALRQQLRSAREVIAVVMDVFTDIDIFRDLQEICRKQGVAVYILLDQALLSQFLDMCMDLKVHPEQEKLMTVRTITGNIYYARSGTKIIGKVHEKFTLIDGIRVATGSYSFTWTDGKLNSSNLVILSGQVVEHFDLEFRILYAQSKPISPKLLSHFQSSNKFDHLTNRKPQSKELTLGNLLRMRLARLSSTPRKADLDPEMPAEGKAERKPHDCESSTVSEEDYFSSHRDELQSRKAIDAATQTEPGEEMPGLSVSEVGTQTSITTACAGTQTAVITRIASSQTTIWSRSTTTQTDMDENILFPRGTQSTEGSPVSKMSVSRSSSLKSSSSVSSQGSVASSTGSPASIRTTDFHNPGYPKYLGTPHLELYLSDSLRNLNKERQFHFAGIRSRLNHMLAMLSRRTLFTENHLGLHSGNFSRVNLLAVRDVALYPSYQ
inactive: saracatinib -0.014 | sotrastaurin -0.055 | alvocidib -0.088 | Tubastatin A -0.002 | [1] -0.004 | defactinib -0.074 | rucaparib 0.078 | [2] 0.03 | encorafenib 0.071 | [3] -0.023

CTU1 (UniProt Q7Z7A3)
inactive: saracatinib 0.01 | sotrastaurin -0.038 | alvocidib -0.19 | Tubastatin A -0.029 | [1] -0.045 | defactinib -0.036 | rucaparib -0.003 | [2] 0.09 | encorafenib 0.02 | [3] -0.031

DPP8 (UniProt Q6V1X1)
active: rucaparib -0.572
inactive: saracatinib -0.002 | sotrastaurin 0.175 | alvocidib 0.024 | Tubastatin A 0.003 | [1] -0.044 | defactinib 0.082 | [2] -0.021 | encorafenib 0.026 | [3] 0.058

EGLN1 (UniProt Q9GZT9)
Chain of UniProt Q9GZT9 (Q9GZT9 whole entry, looked up): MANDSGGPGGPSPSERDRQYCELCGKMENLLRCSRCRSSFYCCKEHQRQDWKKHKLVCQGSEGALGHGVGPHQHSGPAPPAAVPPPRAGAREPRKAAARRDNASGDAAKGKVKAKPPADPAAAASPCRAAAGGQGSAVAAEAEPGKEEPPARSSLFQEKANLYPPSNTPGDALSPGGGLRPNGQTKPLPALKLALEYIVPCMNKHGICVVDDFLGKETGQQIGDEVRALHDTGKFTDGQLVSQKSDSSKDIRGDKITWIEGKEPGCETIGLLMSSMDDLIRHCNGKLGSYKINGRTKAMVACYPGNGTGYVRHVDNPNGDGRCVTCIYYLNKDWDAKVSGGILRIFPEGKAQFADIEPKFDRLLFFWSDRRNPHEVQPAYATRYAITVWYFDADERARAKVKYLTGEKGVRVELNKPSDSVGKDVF
active: Tubastatin A -0.296
inactive: saracatinib -0.01 | sotrastaurin -0.074 | alvocidib -0.003 | [1] 0.065 | defactinib -0.027 | rucaparib 0.114 | [2] 0.03 | encorafenib 0.001 | [3] 0.002

DAB2 (UniProt P98082)
inactive: saracatinib -0.044 | sotrastaurin 0.009 | alvocidib -0.084 | Tubastatin A 0.139 | [1] 0.031 | defactinib -0.026 | rucaparib 0.043 | [2] 0.05 | encorafenib 0.077 | [3] -0.13

CYP51A1 (UniProt Q16850)
inactive: saracatinib -0.072 | sotrastaurin -0.029 | alvocidib 0.027 | Tubastatin A -0.024 | [1] 0.065 | defactinib 0 | rucaparib 0.162 | [2] 0.212 | encorafenib 0.029 | [3] -0.135

DENND10 (UniProt Q8TCE6)
Chain of UniProt Q8TCE6 (Q8TCE6 whole entry, looked up): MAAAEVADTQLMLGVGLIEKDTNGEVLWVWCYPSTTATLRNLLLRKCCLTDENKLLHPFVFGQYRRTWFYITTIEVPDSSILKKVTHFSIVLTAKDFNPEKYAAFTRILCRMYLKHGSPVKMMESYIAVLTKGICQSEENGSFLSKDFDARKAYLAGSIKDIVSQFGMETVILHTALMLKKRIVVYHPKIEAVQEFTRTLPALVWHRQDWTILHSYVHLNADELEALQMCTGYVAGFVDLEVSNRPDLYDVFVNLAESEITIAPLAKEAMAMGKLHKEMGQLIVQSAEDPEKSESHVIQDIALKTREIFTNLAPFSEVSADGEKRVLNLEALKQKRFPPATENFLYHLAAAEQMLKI
inactive: saracatinib 0.035 | sotrastaurin 0.015 | alvocidib 0 | Tubastatin A 0.007 | [1] -0.039 | defactinib -0.058 | rucaparib -0.065 | [2] -0.035 | encorafenib 0.008 | [3] -0.048

ERLIN2 (UniProt O94905)
Chain of UniProt O94905 (O94905 whole entry, looked up): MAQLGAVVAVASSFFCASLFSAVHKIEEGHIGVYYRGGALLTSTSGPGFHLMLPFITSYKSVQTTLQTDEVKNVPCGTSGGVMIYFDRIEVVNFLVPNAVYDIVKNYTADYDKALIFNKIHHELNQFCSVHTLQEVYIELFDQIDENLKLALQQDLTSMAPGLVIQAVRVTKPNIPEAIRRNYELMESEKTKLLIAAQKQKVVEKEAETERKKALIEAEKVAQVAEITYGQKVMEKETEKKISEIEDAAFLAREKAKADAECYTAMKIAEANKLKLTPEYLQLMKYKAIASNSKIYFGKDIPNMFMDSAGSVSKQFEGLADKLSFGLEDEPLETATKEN
inactive: saracatinib -0.044 | sotrastaurin -0.097 | alvocidib 0.034 | Tubastatin A 0 | [1] -0.137 | defactinib 0.026 | rucaparib 0.033 | [2] -0.005 | encorafenib 0.092 | [3] 0.004

FAM3A (UniProt P98173)
inactive: saracatinib 0.038 | sotrastaurin 0.001 | alvocidib -0.027 | Tubastatin A 0.045 | [1] 0.065 | defactinib -0.035 | rucaparib 0.017 | [2] 0.075 | encorafenib 0.118 | [3] -0.041

EOGT (UniProt Q5NDL2)
inactive: saracatinib -0.012 | sotrastaurin 0.052 | alvocidib -0.02 | Tubastatin A 0.025 | [1] 0 | defactinib 0.031 | rucaparib 0.014 | [2] -0.158 | encorafenib 0.042 | [3] -0.032

DTWD2 (UniProt Q8NBA8)
Chain of UniProt Q8NBA8 (Q8NBA8 whole entry, looked up): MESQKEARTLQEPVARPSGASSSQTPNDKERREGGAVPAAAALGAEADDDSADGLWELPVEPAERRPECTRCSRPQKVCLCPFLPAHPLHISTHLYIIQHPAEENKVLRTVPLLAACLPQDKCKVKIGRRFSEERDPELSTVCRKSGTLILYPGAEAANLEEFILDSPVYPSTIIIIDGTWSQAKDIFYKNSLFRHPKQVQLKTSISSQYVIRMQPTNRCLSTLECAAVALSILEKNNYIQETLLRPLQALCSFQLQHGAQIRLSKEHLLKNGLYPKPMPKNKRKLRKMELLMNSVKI
inactive: saracatinib -0.032 | sotrastaurin -0.228 | alvocidib 0.059 | Tubastatin A -0.029 | [1] 0.111 | defactinib -0.022 | rucaparib 0.05 | [2] 0.04 | encorafenib 0.002 | [3] -0.032

DOHH (UniProt Q9BU89)
inactive: saracatinib -0.035 | sotrastaurin 0.196 | alvocidib 0.147 | Tubastatin A -0.121 | [1] -0.076 | defactinib -0.152 | rucaparib -0.002 | [2] -0.064 | encorafenib -0.074 | [3] 0.037

DCAF16 (UniProt Q9NXF7)
inactive: saracatinib -0.052 | sotrastaurin -0.036 | alvocidib -0.082 | Tubastatin A -0.006 | [1] 0.084 | defactinib -0.054 | rucaparib 0.033 | [2] -0.05 | encorafenib 0.004 | [3] -0.041

EEF1A1 (UniProt P68104)
inactive: saracatinib 0.093 | sotrastaurin -0.082 | Tubastatin A -0.096 | [1] 0.007 | defactinib -0.079 | rucaparib 0.146 | [2] 0.102 | encorafenib -0.009 | [3] -0.059
active: alvocidib -0.885

DDX4 (UniProt Q9NQI0)
inactive: saracatinib -0.342 | sotrastaurin 0.209 | alvocidib 0.206 | Tubastatin A 0.102 | [1] -0.097 | defactinib 0.11 | rucaparib 0.543 | [2] -0.095 | encorafenib 0.121 | [3] 0.067

EDC3 (UniProt Q96F86)
Chain of UniProt Q96F86 (Q96F86 whole entry, looked up): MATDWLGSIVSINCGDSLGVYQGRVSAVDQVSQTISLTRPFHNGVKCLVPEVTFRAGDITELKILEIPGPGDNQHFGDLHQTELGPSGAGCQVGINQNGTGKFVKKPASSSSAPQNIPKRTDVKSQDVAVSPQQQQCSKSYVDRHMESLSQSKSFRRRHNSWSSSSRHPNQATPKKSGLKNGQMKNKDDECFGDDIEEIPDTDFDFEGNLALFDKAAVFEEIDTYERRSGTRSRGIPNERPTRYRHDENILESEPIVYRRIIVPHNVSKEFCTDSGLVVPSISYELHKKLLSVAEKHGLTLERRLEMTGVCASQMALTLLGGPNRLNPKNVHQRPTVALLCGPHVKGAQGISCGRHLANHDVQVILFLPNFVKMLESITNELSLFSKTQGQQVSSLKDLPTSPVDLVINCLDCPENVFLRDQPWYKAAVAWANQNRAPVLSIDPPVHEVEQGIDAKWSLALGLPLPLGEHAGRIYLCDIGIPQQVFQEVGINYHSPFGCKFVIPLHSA
inactive: saracatinib -0.041 | sotrastaurin -0.304 | alvocidib -0.021 | Tubastatin A 0.053 | [1] -0.021 | defactinib -0.04 | rucaparib 0.015 | [2] -0.237 | encorafenib 0.048 | [3] 0.005

DDX46 (UniProt Q7L014)
inactive: saracatinib 0 | sotrastaurin -0.197 | alvocidib -0.157 | Tubastatin A 0.101 | [1] 0.054 | defactinib -0.296 | rucaparib -0.125 | [2] 0.028 | encorafenib 0.05 | [3] -0.085

CWC27 (UniProt Q6UX04)
inactive: saracatinib 0.01 | sotrastaurin -0.093 | alvocidib 0.011 | Tubastatin A 0.012 | [1] 0.022 | defactinib -0.139 | rucaparib -0.001 | [2] -0.064 | encorafenib 0.068 | [3] -0.04

CTSH (UniProt P09668)
inactive: saracatinib 0.101 | sotrastaurin 0.044 | alvocidib 0.038 | Tubastatin A 0.017 | [1] -0.002 | defactinib 0.018 | rucaparib -0.121 | [2] -0.03 | encorafenib 0.018 | [3] 0.02

DYNC1I2 isoform 5 (UniProt Q13409)
Chain of UniProt Q13409 (Q13409 whole entry, looked up): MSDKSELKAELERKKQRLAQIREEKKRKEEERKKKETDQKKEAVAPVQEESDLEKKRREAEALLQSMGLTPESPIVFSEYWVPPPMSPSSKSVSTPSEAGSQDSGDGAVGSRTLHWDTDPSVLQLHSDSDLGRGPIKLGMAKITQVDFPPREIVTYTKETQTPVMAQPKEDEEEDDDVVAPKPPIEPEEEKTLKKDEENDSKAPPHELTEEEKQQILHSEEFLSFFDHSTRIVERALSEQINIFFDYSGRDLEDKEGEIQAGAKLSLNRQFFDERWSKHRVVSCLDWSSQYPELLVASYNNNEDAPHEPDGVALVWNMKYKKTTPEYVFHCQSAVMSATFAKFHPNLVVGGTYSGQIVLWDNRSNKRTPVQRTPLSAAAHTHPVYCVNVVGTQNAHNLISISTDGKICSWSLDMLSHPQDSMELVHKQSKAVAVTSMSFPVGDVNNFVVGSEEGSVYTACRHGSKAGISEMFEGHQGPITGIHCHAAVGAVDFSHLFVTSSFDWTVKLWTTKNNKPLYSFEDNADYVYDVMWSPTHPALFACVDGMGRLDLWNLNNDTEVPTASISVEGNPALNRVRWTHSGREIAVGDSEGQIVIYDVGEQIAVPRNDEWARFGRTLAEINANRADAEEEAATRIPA
inactive: saracatinib 0.012 | sotrastaurin 0.021 | alvocidib -0.033 | Tubastatin A 0.003 | [1] 0.012 | defactinib 0.001 | rucaparib -0.006 | [2] -0.005 | encorafenib -0.014 | [3] 0.028

EIF4E2 (UniProt O60573)
Chain of UniProt O60573 (O60573 whole entry, looked up): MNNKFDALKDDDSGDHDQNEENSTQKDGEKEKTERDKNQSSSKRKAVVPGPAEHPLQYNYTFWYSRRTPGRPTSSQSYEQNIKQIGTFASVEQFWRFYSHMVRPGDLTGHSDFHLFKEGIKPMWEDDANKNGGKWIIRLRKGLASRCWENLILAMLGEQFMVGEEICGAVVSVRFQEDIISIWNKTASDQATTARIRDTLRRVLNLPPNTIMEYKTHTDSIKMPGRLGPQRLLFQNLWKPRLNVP
inactive: saracatinib -0.229 | sotrastaurin -0.288 | alvocidib -0.052 | Tubastatin A 0.07 | [1] -0.026 | defactinib -0.001 | rucaparib 0.126 | [2] 0.008 | encorafenib -0.013 | [3] -0.013

CTSZ (UniProt Q9UBR2)
inactive: saracatinib 0.025 | sotrastaurin 0.079 | alvocidib -0.008 | Tubastatin A -0.056 | [1] 0.005 | defactinib 0 | rucaparib -0.098 | [2] 0.012 | encorafenib -0.012 | [3] 0.027

CYBA (UniProt P13498)
Chain of UniProt P13498 (P13498 whole entry, looked up): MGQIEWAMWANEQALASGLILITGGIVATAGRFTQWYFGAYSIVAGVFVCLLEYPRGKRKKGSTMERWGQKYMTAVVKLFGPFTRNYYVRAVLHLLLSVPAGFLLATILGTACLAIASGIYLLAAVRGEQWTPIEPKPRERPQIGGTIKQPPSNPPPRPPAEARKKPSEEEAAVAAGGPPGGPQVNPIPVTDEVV
inactive: saracatinib 0.067 | sotrastaurin 0.033 | alvocidib -0.031 | Tubastatin A -0.02 | [1] 0.01 | defactinib 0.014 | rucaparib -0.035 | [2] -0.013 | encorafenib 0.031 | [3] 0.008

DUS2 (UniProt Q9NX74)
Chain of UniProt Q9NX74 (Q9NX74 whole entry, looked up): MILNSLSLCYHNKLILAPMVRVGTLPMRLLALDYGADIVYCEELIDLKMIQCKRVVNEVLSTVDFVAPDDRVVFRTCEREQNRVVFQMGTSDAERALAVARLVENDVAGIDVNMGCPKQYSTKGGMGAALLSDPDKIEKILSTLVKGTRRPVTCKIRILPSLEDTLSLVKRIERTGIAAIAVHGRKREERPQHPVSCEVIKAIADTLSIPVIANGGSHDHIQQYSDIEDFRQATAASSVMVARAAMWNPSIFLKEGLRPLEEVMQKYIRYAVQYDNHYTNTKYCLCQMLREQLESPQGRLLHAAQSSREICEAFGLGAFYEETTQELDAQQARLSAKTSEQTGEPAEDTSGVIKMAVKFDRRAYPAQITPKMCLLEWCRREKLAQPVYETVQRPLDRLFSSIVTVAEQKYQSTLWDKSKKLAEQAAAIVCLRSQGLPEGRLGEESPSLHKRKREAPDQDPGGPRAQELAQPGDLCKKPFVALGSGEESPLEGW
inactive: saracatinib 0.112 | sotrastaurin -0.098 | alvocidib -0.041 | Tubastatin A 0.041 | [1] -0.048 | defactinib -0.093 | rucaparib 0.042 | [2] -0.113 | encorafenib 0.09 | [3] -0.02
